Measurements published in article PMC5540273 (PLoS ONE, 2017).

Experiments:
Conditions in all cases: concentration: 1 μM,replicates: in singlicate; n = 1
ASK2 = tested on: T1, ASK2
T1 construct: gene MAP3K6

AURKA = tested on: AURKA
AURKB = tested on: AURKB
AURKC = tested on: AURKC
AXL = tested on: AXL
BIKE = tested on: T2, BIKE
T2 construct: gene BMP2K

BLK = tested on: BLK
BMPR1A = tested on: BMPR1A
BMPR1B = tested on: BMPR1B
BMPR2 = tested on: BMPR2
BMX = tested on: BMX
BRAF = tested on: BRAF
BRK = tested on: T3, BRK
T3 construct: gene PTK6

BRSK1 = tested on: BRSK1
BRSK2 = tested on: BRSK2
BTK = tested on: BTK
BUB1 = tested on: BUB1
CAMK1B = tested on: CAMK1B
CAMK1D = tested on: CAMK1D
CAMK1G = tested on: CAMK1G
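Further: KINOMEscan kinase panel screen.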

Cl.Cl.NC[C@H](CC1CCCCC1)NC(=O)c1ccc(-c2ccnc3[nH]ccc23)s1 [GSK1581428]
%Inh (ASK2): 26%
%Inh (AURKA): 93.8%
%Inh (AURKB): 96.8%
%Inh (AURKC): 73%
%Inh (AXL): 96.3%
%Inh (BIKE): 99.1%
%Inh (BLK): 0%
%Inh (BMPR1A): 8%
%Inh (BMPR1B): 23%
%Inh (BMPR2): 1%
%Inh (BMX): 2%
%Inh (BRAF): 0%
%Inh (BRK): 5%
%Inh (BRSK1): 11%
%Inh (BRSK2): 17%
%Inh (BTK): 0%
%Inh (BUB1): 44%
%Inh (CAMK1B): 0%
%Inh (CAMK1D): 36%
%Inh (CAMK1G): 9%

NC(=O)c1ccc(-c2cc3ncnc(SCC(=O)O)c3s2)cc1
%Inh (ASK2): 0%
%Inh (AURKA): 0%
%Inh (AURKB): 80%
%Inh (AURKC): 33%
%Inh (AXL): 0%
%Inh (BIKE): 1%
%Inh (BLK): 0%
%Inh (BMPR1A): 0%
%Inh (BMPR1B): 1%
%Inh (BMPR2): 0%
%Inh (BMX): 15%
%Inh (BRAF): 0%
%Inh (BRK): 0%
%Inh (BRSK1): 0%
%Inh (BRSK2): 0%
%Inh (BTK): 8%
%Inh (BUB1): 18%
%Inh (CAMK1B): 0%
%Inh (CAMK1D): 5%
%Inh (CAMK1G): 0%

CC(C(=O)NC1CCN(c2ccnc(Nc3ccc(F)cc3)n2)C1)c1ccc(Cl)cc1 (centres unmarked) [GSK1379713]
%Inh (ASK2): 0%
%Inh (AURKA): 0%
%Inh (AURKB): 36%
%Inh (AURKC): 47%
%Inh (AXL): 11%
%Inh (BIKE): 16%
%Inh (BLK): 32%
%Inh (BMPR1A): 0%
%Inh (BMPR1B): 0%
%Inh (BMPR2): 0%
%Inh (BMX): 0%
%Inh (BRAF): 0%
%Inh (BRK): 0%
%Inh (BRSK1): 5%
%Inh (BRSK2): 0%
%Inh (BTK): 0%
%Inh (BUB1): 18%
%Inh (CAMK1B): 37%
%Inh (CAMK1D): 8%
%Inh (CAMK1G): 13%

NC(=O)Nc1sc(-c2ccc(F)cc2)cc1C(N)=O [GW789449]
%Inh (ASK2): 0%
%Inh (AURKA): 55%
%Inh (AURKB): 83%
%Inh (AURKC): 85%
%Inh (AXL): 40%
%Inh (BIKE): 98.2%
%Inh (BLK): 46%
%Inh (BMPR1A): 6%
%Inh (BMPR1B): 11%
%Inh (BMPR2): 78%
%Inh (BMX): 0%
%Inh (BRAF): 8%
%Inh (BRK): 0%
%Inh (BRSK1): 2%
%Inh (BRSK2): 0%
%Inh (BTK): 62%
%Inh (BUB1): 20%
%Inh (CAMK1B): 34%
%Inh (CAMK1D): 43%
%Inh (CAMK1G): 0%

Cc1cccc(-c2nc(Nc3ccncc3)c3sccc3n2)n1 [GW869641]
%Inh (ASK2): 29%
%Inh (AURKA): 48%
%Inh (AURKB): 43%
%Inh (AURKC): 30%
%Inh (AXL): 33%
%Inh (BIKE): 13%
%Inh (BLK): 15%
%Inh (BMPR1A): 4%
%Inh (BMPR1B): 82%
%Inh (BMPR2): 37%
%Inh (BMX): 11%
%Inh (BRAF): 36%
%Inh (BRK): 6%
%Inh (BRSK1): 0%
%Inh (BRSK2): 7%
%Inh (BTK): 58%
%Inh (BUB1): 54%
%Inh (CAMK1B): 16%
%Inh (CAMK1D): 24%
%Inh (CAMK1G): 7%

CN(c1ccccc1CNc1nc(Nc2ccc3c(c2)CC(=O)N3)ncc1C(F)(F)F)S(C)(=O)=O
%Inh (ASK2): 0%
%Inh (AURKA): 97.2%
%Inh (AURKB): 98.7%
%Inh (AURKC): 84%
%Inh (AXL): 92.4%
%Inh (BIKE): 56%
%Inh (BLK): 64%
%Inh (BMPR1A): 12%
%Inh (BMPR1B): 0%
%Inh (BMPR2): 0%
%Inh (BMX): 39%
%Inh (BRAF): 0%
%Inh (BRK): 0%
%Inh (BRSK1): 14%
%Inh (BRSK2): 36%
%Inh (BTK): 0%
%Inh (BUB1): 0%
%Inh (CAMK1B): 0%
%Inh (CAMK1D): 0%
%Inh (CAMK1G): 0%

CC(C)c1nc(-c2cccc(NS(=O)(=O)c3ccccc3)c2)c(-c2ccnc(Nc3ccc4c(c3)CN(C)CC4)n2)s1 [GSK1649598]
%Inh (ASK2): 4%
%Inh (AURKA): 23%
%Inh (AURKB): 52%
%Inh (AURKC): 55%
%Inh (AXL): 68%
%Inh (BIKE): 0%
%Inh (BLK): 99.6%
%Inh (BMPR1A): 81%
%Inh (BMPR1B): 99.9%
%Inh (BMPR2): 9%
%Inh (BMX): 96.2%
%Inh (BRAF): 99.9%
%Inh (BRK): 99.4%
%Inh (BRSK1): 24%
%Inh (BRSK2): 46%
%Inh (BTK): 84%
%Inh (BUB1): 82%
%Inh (CAMK1B): 0%
%Inh (CAMK1D): 42%
%Inh (CAMK1G): 11%

N#Cc1cccc(C(=O)NC2CCN(c3ccnc(Nc4ccc(F)cc4)n3)C2)c1 (centres unmarked) [GSK1379708]
%Inh (ASK2): 0%
%Inh (AURKA): 0%
%Inh (AURKB): 0%
%Inh (AURKC): 33%
%Inh (AXL): 20%
%Inh (BIKE): 22%
%Inh (BLK): 32%
%Inh (BMPR1A): 0%
%Inh (BMPR1B): 0%
%Inh (BMPR2): 0%
%Inh (BMX): 6%
%Inh (BRAF): 0%
%Inh (BRK): 16%
%Inh (BRSK1): 0%
%Inh (BRSK2): 0%
%Inh (BTK): 0%
%Inh (BUB1): 31%
%Inh (CAMK1B): 0%
%Inh (CAMK1D): 5%
%Inh (CAMK1G): 0%

COc1cccc(OC)c1C(=O)Nc1cccc(-c2nn3ccccc3c2-c2ccnc(Nc3cccc(F)c3)n2)c1 [GSK361065]
%Inh (ASK2): 0%
%Inh (AURKA): 32%
%Inh (AURKB): 0%
%Inh (AURKC): 70%
%Inh (AXL): 30%
%Inh (BIKE): 0%
%Inh (BLK): 41%
%Inh (BMPR1A): 9%
%Inh (BMPR1B): 21%
%Inh (BMPR2): 0%
%Inh (BMX): 21%
%Inh (BRAF): 17%
%Inh (BRK): 19%
%Inh (BRSK1): 0%
%Inh (BRSK2): 16%
%Inh (BTK): 0%
%Inh (BUB1): 11%
%Inh (CAMK1B): 0%
%Inh (CAMK1D): 13%
%Inh (CAMK1G): 0%

O=c1[nH]cc(-c2ccc(O)cc2)c2sc(-c3ccncc3)cc12 [GSK1033723]
%Inh (ASK2): 0%
%Inh (AURKA): 16%
%Inh (AURKB): 8%
%Inh (AURKC): 8%
%Inh (AXL): 96.1%
%Inh (BIKE): 19%
%Inh (BLK): 0%
%Inh (BMPR1A): 0%
%Inh (BMPR1B): 0%
%Inh (BMPR2): 39%
%Inh (BMX): 18%
%Inh (BRAF): 1%
%Inh (BRK): 7%
%Inh (BRSK1): 29%
%Inh (BRSK2): 0%
%Inh (BTK): 0%
%Inh (BUB1): 15%
%Inh (CAMK1B): 0%
%Inh (CAMK1D): 20%
%Inh (CAMK1G): 1%
